From the supplement of paper PMC3334620
In all, about 33,000 sequences were measured (“E-score (-0.5 to 0.5)”: median about -0.011, highest 2% from about 0.28 on). The full list was thinned out, with the highest values kept by preference.

biological target: T1, Gcr1 (UniProt P07261); experiment: PBM E-score (8-mer binding enrichment) (E-score (-0.5 to 0.5)); higher = stronger / more preferred TF binding; conditions: protein concentration: 100 nM; construct: GST-full length
T1 sequence: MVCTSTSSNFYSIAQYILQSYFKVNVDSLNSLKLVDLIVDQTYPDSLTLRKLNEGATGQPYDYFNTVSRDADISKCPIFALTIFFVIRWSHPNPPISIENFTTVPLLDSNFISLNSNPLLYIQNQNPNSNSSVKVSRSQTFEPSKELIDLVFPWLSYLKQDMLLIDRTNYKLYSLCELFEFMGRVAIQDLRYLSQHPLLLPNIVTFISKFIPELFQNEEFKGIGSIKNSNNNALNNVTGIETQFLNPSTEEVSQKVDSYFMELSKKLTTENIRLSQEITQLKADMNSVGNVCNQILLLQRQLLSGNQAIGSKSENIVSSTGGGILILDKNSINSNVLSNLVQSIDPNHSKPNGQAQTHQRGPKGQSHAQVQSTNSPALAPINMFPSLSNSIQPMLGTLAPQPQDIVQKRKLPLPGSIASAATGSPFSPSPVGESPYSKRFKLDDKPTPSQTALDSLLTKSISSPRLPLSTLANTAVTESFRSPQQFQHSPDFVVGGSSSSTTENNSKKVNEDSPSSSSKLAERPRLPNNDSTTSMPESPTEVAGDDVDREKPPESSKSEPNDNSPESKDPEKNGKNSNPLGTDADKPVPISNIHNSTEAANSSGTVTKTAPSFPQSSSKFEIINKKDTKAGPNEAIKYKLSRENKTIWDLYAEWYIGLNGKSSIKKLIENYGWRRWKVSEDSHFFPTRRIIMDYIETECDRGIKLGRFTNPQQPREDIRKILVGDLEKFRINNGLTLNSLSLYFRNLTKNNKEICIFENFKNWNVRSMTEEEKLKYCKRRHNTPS
Protocol: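 Universal 'all 10-mer' protein binding microarrays (Agilent AMADID 015681) probed with GST-tagged S. cerevisiae TFs (full-length or DBD) made by in vitro transcription/translation (PURExpress), about 100-200 nM. Bound TF was detected with fluorescent anti-GST. Each ungapped 8-mer (which stands for itself and its reverse complement) is scored by the PBM enrichment score (E-score), a modified Wilcoxon-Mann-Whitney statistic from -0.5 to +0.5, computed with the Universal PBM Analysis Suite. Scale: above 0.35 generally sequence-specific binding.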

Row | Sequence | PBM E-score
1 | ATCCGGAC | -0.106
2 | CCATACTA | 0.0399
3 | AGCATCTG | 0.115
4 | GCTTCTCC | 0.27
5 | ACCTGTAT | 0.322
6 | GCAGCTGC | 0.249
7 | CCCGGTCC | -0.0935
8 | CATTAGGC | -0.0378
9 | GTATTTAA | 0.117
10 | AACTGTGC | -0.181
11 | CCCTTCCG | -0.286
12 | CGCCTGTC | -0.105
13 | TCAAGGCA | -0.127
14 | CGTGGAGC | -0.0506
15 | AGAGGGAA | -0.176
16 | CGTGAACG | 0.0112
17 | TACCTCTA | 0.238
18 | AGCCAAGC | -0.0873
19 | CTGATAAG | 0.0222
20 | ACGAAGAT | 0.00119
21 | GGCAGCAC | -0.0566
22 | AAGGACGC | 0.256
23 | GGGTTCAA | -0.101
24 | CTAGACCC | -0.0797
25 | GCTGGACA | -0.0923

Row | Sequence | PBM E-score
26 | GAAGCCCA | 0.368
27 | CGATGCCG | 0.145
28 | ACCCTCCG | -0.333
29 | AGAGCATG | -0.0857
30 | AAGAAGCC | 0.401
31 | AATGGACG | 0.143
32 | ATTCCGTC | 0.0616
33 | CCTTGATA | -0.0119
34 | ATGGCAGC | 0.0656
35 | GGGAGCCC | 0.226
36 | GGCCTGCA | -0.237
37 | ACTTGACT | -0.0523
38 | AAGTTCCT | 0.163
39 | GGGGGACA | 0.0151
40 | TCGGGACA | -0.0131
41 | CACGCTGC | 0.236
42 | ATCCACTG | 0.0833
43 | ACTCTTCA | -0.15
44 | CGCGTCCC | 0.0398
45 | GGAAGTTA | 0.339
46 | ATATGCAT | -0.0625
47 | CGCTTCGA | -0.0778
48 | CAGCTCGC | -0.117
49 | TAAAGGAA | 0.314
50 | TATGCCAA | -0.104

Row | Sequence | PBM E-score
51 | AGGCTCCA | 0.263
52 | ACGAAACG | -0.14
53 | GAGGAATA | -0.146
54 | CTCCACTC | 0.022
55 | AGTGGATC | 0.286
56 | AAGGGCTA | -0.138
57 | CCTTTTCA | -0.164
58 | ATACCTGC | 0.115
59 | AGGGTTCC | 0.312
60 | AAAGTGGC | 0.295
61 | CATTCCCC | -0.0585
62 | ATTGGATC | 0.193
63 | GGAAGCGA | 0.175
64 | CGGCACCC | 0.381
65 | CGGCAGCA | -0.0108
66 | CCATCCGG | -0.0299
67 | ATAGAAGC | 0.315
68 | AGGGAAGC | 0.281
69 | GACTTTCA | 0.0748
70 | CTCCAATA | 0.075
71 | GCTGGTAA | 0.122
72 | CCTTCCGA | -0.12
73 | CAGGAATA | 0.134
74 | ACCGGATC | 0.0302
75 | GGCACCCC | 0.322

Row | Sequence | PBM E-score
76 | CGCTGCCC | 0.164
77 | GCGCCCTA | 0.319
78 | CCCGTTAG | 0.0113
79 | CTATTGGC | 0.0102
80 | AAGCGTCA | -0.0114
81 | CTGGTATA | -0.0854
82 | AGGGAGCC | 0.296
83 | AAGAAGCA | 0.165
84 | CGGTCGAG | 0.0179
85 | ATCCACTA | 0.369
86 | CAACCGGA | 0.206
87 | ATCACTCC | -0.0513
88 | ACGTAGCA | -0.079
89 | GAATGCTA | -0.121
90 | CTCCGCGA | 0.0908
91 | ACTTCCGA | 0.0686
92 | CAGCTTCA | 0.0949
93 | TATGCTAA | -0.0329
94 | GGAGCGGA | 0.187
95 | GGGGAACC | 0.161
96 | CCCTGTAA | 0.308
97 | ACGCTGCC | 0.339
98 | AGTCCAGA | -0.0665
99 | AACGCCTA | -0.0917
100 | TGTTCCAA | 0.112

Row | Sequence | PBM E-score
101 | ATACGAAT | 0.113
102 | ATAGTGGG | 0.308
103 | TGAAACCA | 0.106
104 | AGGGGAAC | -0.00862
105 | CATCCAAC | -0.0403
106 | CGCAACCA | 0.147
107 | GACCAGAA | 0.131
108 | CAATAGGA | 0.13
109 | AGGCTGGA | -0.133
110 | TAGAAACA | 0.112
111 | CCACTAGG | 0.287
112 | CGGAATCC | 0.417
113 | CAGGCGCA | -0.0694
114 | AGTAGCAA | 0.111
115 | CCAGCTGC | 0.218
116 | AAGCGTCC | 0.323
117 | GTCCTGTA | 0.168
118 | CACAAGAA | 0.275
119 | GAATCCAA | 0.309
120 | ACAGACAT | -0.144
121 | ATACGTAT | 0.284
122 | AGCTTCCC | 0.378
123 | ATCCACTC | 0.318
124 | ACACTAGG | -0.176
125 | CGCGAACA | -0.00841

Row | Sequence | PBM E-score
126 | AACCCGGG | 0.0515
127 | AGCGTCCC | 0.347
128 | ATAATTAA | 0.134
129 | AGATGAGG | -0.0257
130 | CACCGAGA | -0.00934
131 | GGTGTTCA | 0.106
132 | GGCGGGAA | 0.0372
133 | TCAACTAA | -0.00686
134 | GGCGTCCC | 0.362
135 | CAAGTGGA | 0.181
136 | AAGTTGCG | 0.211
137 | GAGATTCC | 0.363
138 | AAGGCCTT | -0.343
139 | ATACGCAG | 0.281
140 | CAGGAATC | 0.394
141 | CAAGCCAC | -0.124
142 | ACGTCCAC | 0.104
143 | CCAGTTGA | -0.0652
144 | AGGCCGCC | 0.292
145 | AACGCGGT | -0.107
146 | AGTCTACG | -0.0187
147 | AACGCAGC | 0.0364
148 | GATGCCGA | 0.335
149 | AAGCACCC | 0.283
150 | AGAGCAGG | 0.0116

Row | Sequence | PBM E-score
151 | CCATCGTA | -0.145
152 | AGTCCCGG | 0.108
153 | AGTGGCTG | 0.312
154 | ACGCAGAG | -0.141
155 | GTACTTTA | 0.107
156 | CACCACTG | 0.167
157 | GTGGTAGA | -0.166
158 | ACAGGCAG | 0.252
159 | ATAATGGC | -0.00297
160 | AGGCTATC | -0.243
161 | GAGAAAGA | -0.16
162 | GCGGCGAC | 0.148
163 | CAGATTCG | 0.037
164 | ATTTTACC | 0.0326
165 | TAAAGAGA | 0.0201
166 | GGTATTCA | 0.0919
167 | CGTTGCCA | 0.0696
168 | GGGAACGA | -0.0791
169 | AGCACTAA | -0.0258
170 | AATACAAC | 0.0962
171 | ATTCCAAT | 0.299
172 | AATGCCAC | -0.0507
173 | AATTACAT | 0.0891
